Results filed as inconclusive are left out. Where a call stands in place of a potency, no number is given. A number with no mark means an inactive call. The source made the active and inactive calls. Calls follow the shape of the dose curve; as a rule, active = well fitted inhibition curve with a large enough effect; inconclusive = small, poorly fitted or top-dose-only effect; inactive = no such curve, though single readings can be large or run the other way. Where a SMILES comes first, the peptide text is derived from it.
Experiments:
[1] = tested on: Zika virus NS2B-NS3 protease (unlinked complex); test: Primary screen GU Rhodamine qHTS for Zika virus inhibitors: Unlinked NS2B-NS3 protease assay (AID 1347159); also: nearly all actives have a fitted effect of over 60% in size
Outline: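 Enzyme 25 nM in Tris-HCl pH 8.0 + 0.01% Tween 20; compounds up to 114 microM, 15 min RT dark; + Rhod110 substrate 1.5 microM; read t0 and 15 min; delta fluorescence → % inhibition → 4-parameter Hill fit.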

[2] = tested on: Zika virus NS2B-NS3 protease (linked construct); test: Primary screen NINDS Rhodamine qHTS for Zika virus inhibitors (AID 1347160); also: nearly all actives have a fitted effect of over 55% in size
Outline: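 Enzyme (25 nM, linked NS2B-NS3) was preincubated 15 min with compound in 10 mM Tris-HCl pH 8.0, 0.01% Tween 20. Rhodamine110 substrate (1.5 microM) was then added and fluorescence read at start and after 15 min.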
Potency is read from the fitted curve at half-maximal effect.

Question: What does the source list for `Cc1cc(OCCN2CCOCC2)nn1-c1ccc2ccccc2c1`?
Answer: Potency [1]: inactive; Potency [2]: inactive

Question: Which activity change, negative = inhibition [1] does the source give for `O=C(O)[C@H]1Cc2ccccc2CN1` here?
Answer: -0.45% [at 11.5 µM]

Question: And the activity change, negative = inhibition [2]?
Answer: 20.2% [at 4.91 µM]

Question: Which results are given for `CC(=O)OC1C(O)C(C)(O)C(/C=C/C(=O)O)C2(C)CCCC(C)(C)C12` (stereo unspecified)?
Answer: Potency [1]: inactive; Potency [2]: inactive

Question: With `CC(C)(O)C1CCC2(C)CCCC(C)(O)C2C1` (stereo unspecified) as the molecule, how does the Potency [1] read?
Answer: inactive

Question: And the Potency [2]?
Answer: inactive

Question: `CC1CC(=O)C2C(O)(C1)CC(O)C13OC1c1c(O)cccc1C(=O)C23O` (stereo unspecified) was tested. Which Potency [1] did it give?
Answer: inactive

Question: What about the Potency [2] of the same molecule?
Answer: inactive

Question: Which results are given for `C/C=C/C1OC2=C(C(=O)OC2(C)O)C(O)C1O` (stereo unspecified)?
Answer: Potency [1]: inactive; Potency [2]: inactive

Question: `CC1(C)CCC2(C(=O)O)C(O)CC3(C)C(=CCC4C5(C)CCC(OC6OC(CO)C(O)C(O)C6OC6OC(CO)C(O)C(O)C6OC6OCC(O)(CO)C6O)C(C)(C)C5CCC43C)C2C1` (stereo unspecified) was tested. Which Potency [1] did it give?
Answer: inactive

Question: What about the Potency [2] of the same molecule?
Answer: inactive

Question: `CC1(C)CC[C@]2(C(=O)O[C@@H]3O[C@H](CO)[C@@H](O)[C@H](O)[C@H]3O)CC[C@]3(C)C(=CCC4[C@@]5(C)CC[C@H](OC6OC(C(=O)O)C(OC7OC(CO)C(O)C(O)C7O)C(O)C6O)C(C)(C)C5CC[C@]43C)C2C1` (stereo partly specified) was tested. Which Potency [1] did it give?
Answer: inactive

Question: And the Potency [2]?
Answer: inactive

Question: Which results are given for `O=C(/C=C/c1ccc(O)cc1)OC[C@H]1O[C@@H](O/C(=C\c2ccccc2)C(=O)O)[C@H](O)[C@@H](O)[C@@H]1O`?
Answer: Potency [1]: inactive; Potency [2]: inactive

Question: Which results are given for `Cc1cc(CNC(=O)c2cc(C(=O)NCc3ccc(F)c(C)c3)ncn2)ccc1F`?
Answer: Potency [1]: inactive; Potency [2]: inactive

Question: For `CC(=O)OCC1OC(O[C@H]2CC[C@@]3(C)C(CC[C@]4(C)C3CC=C3[C@@H]5CC(C)(C)CC[C@]5(C(=O)O)CC[C@]34C)[C@]2(C)CO)C(O)C(O)C1OC1OC(C)C(O)C(OC2OCC(O)C(O)C2O)C1O` (stereo partly specified), which Potency [1] is on record?
Answer: inactive

Question: What about the Potency [2] of the same molecule?
Answer: inactive

Question: For `CCC(C)/C=C(C)/C=C/C1=CC2=C(Cl)C(=O)C(C)(O)C(=O)C2(O)C(OC)O1` (stereo unspecified), which Potency [1] is on record?
Answer: 15.8 µM (active)

Question: What about the Potency [2] of the same molecule?
Answer: 10 µM (active)

Question: For `CC1=CC(=O)CC(C)(C)C1CO[C@@H]1O[C@H](CO)[C@@H](O)[C@H](O)[C@H]1O` (stereo partly specified), which Potency [1] is on record?
Answer: inactive

Question: What about the Potency [2] of the same molecule?
Answer: inactive

Question: `CCOC(=O)C(CCc1ccccc1)NC(C)C(=O)N1Cc2ccccc2CC1C(=O)O` (stereo unspecified) was tested. Which Potency [1] did it give?
Answer: inactive

Question: And the Potency [2]?
Answer: inactive

Question: For `CC(NC(=O)[C@H](Cc1ccccc1)NC(=O)OCc1ccccc1)C(=O)CF` (stereo partly specified), which Potency [1] is on record?
Answer: inactive

Question: What about the Potency [2] of the same molecule?
Answer: inactive

Question: For `COc1c2ccoc2nc2c(OC)c(O[C@@H]3O[C@@H](C)[C@H](O)[C@@H](O[C@@H]4O[C@H](CO)[C@@H](O)[C@H](O)[C@H]4O)[C@H]3OC(C)=O)ccc12`, which Potency [1] is on record?
Answer: inactive

Question: What about the Potency [2] of the same molecule?
Answer: inactive

Question: Which Potency [1] does the source give for `CC1CCC2(C(=O)O)CCC3(C)C(=CCC4C5(C)C[C@@H](O)[C@@H](O)C(C)(CO)C5CCC43C)C2C1(C)O` (stereo partly specified) here?
Answer: inactive

Question: And the Potency [2]?
Answer: inactive

Question: Which Potency [1] does the source give for `Cn1cc(CCn2cnc(-c3cnn(C)c3)c2-c2ccc(C#N)cc2)cn1` here?
Answer: inactive

Question: What about the Potency [2] of the same molecule?
Answer: inactive

Question: For `CCCC(C(=O)O)c1c(C)nc2ccc(Cl)cc2c1-c1ccccc1` (stereo unspecified), which Potency [1] is on record?
Answer: 31.6 µM (active)

Question: And the Potency [2]?
Answer: 14.1 µM (active)

Question: For `CC1(C)Oc2ncnc(N)c2N=C1c1ccc(C2CCC(CC(=O)O)CC2)cc1` (stereo unspecified), which Potency [1] is on record?
Answer: inactive

Question: And the Potency [2]?
Answer: inactive

Question: Which results are given for `O=C(O)C(Cc1ccccc1)NC(=O)C1CCCN1` (stereo not drawn) (H-Pro-Phe-OH; configuration not given here)?
Answer: Potency [1]: inactive; Potency [2]: inactive

Question: What does the source list for `CCOc1nc2c(N)ncnc2n1CC`?
Answer: Potency [1]: inactive; Potency [2]: inactive

Question: For `CC(=O)OCC1=C[C@@H]2OC(=O)C3=CO[C@@H](O[C@@H]4O[C@H](CO)[C@@H](O)[C@H](O)[C@H]4O)[C@H]1[C@@H]32`, which Potency [1] is on record?
Answer: inactive

Question: What about the Potency [2] of the same molecule?
Answer: inactive

Question: For `C/C=C(\C)C(=O)OCC1OC(OCC2OC(OC3(CO)OC(CO)C(O)C3O)C(O)C(O)C2O)C(O)C(O)C1O` (stereo unspecified), which Potency [1] is on record?
Answer: inactive

Question: What about the Potency [2] of the same molecule?
Answer: inactive

Question: For `COc1c2c(c(C)c3c1C(=O)OC3)OC1(C)CC(O)C34OC(O)(CCC3(C)C1C2)OC4(C)C` (stereo unspecified), which Potency [1] is on record?
Answer: inactive

Question: What about the Potency [2] of the same molecule?
Answer: inactive

Question: Which Potency [1] does the source give for `O=C(O)CC1CCC(c2ccc(NC(=O)c3nnc(Nc4ccc(F)c(F)c4)o3)cc2)CC1` (stereo unspecified) here?
Answer: 14.1 µM (active)

Question: And the Potency [2]?
Answer: 14.1 µM (active)

Question: What does the source list for `COC1OC(O)C2(CCC3(O2)C(C)CC2OC(=O)C4(C)CCCC3(C)C24)C1O` (stereo unspecified)?
Answer: Potency [1]: inactive; Potency [2]: inactive

Question: `Nc1ncnc2c1ncn2[C@H]1O[C@@H](C(=O)N2CCN(CC(=O)Nc3cccc4c3CNC4=O)CC2)[C@H](O)[C@@H]1O` was tested. Which Potency [1] did it give?
Answer: inactive

Question: And the Potency [2]?
Answer: inactive

Reference: PubChem BioAssay (NCATS)
